# Activity calls are given as the source filed them.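 Rule for the calls: active = cell killing, with a fitted half-maximal concentration at or below twice the top valid dose tested; inconclusive = flat curve with moderate signal loss, or a poor fit; inactive = effect in the rising direction, plus the rest.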
# Assay: cell viability loss in HEK293T cells – ATP luminescence, dry powder, set 11, cytotoxicity control, dose response (AID 743335)
# Settings: ATP luminescence (CellTiter-Glo), 72 h; series mostly up to 15 µM
row,Compound,outcome
1,CN(C)S(=O)(=O)c1ccc(N2CCCC2)c(C(=O)Nc2nccs2)c1,inactive
2,CN(C)CCCN(Cc1cc2ccccc2[nH]c1=O)C(=O)NCc1ccccc1,inactive
3,Cc1cnc(NC(=O)c2cc(S(=O)(=O)N3CCOCC3)ccc2N2CCCC2)s1,inactive
4,CN(C)S(=O)(=O)c1ccc(N2CCCC2)c(C(=O)Nc2ccccc2)c1,inactive
5,Cc1cnc(NC(=O)c2cc(S(=O)(=O)N(C)C)ccc2N(C)C)s1,inactive
6,CN(C)S(=O)(=O)c1ccc(N2CCCC2)c(C(=O)Nc2cccc(F)c2)c1,inactive
7,Cc1cnc(NC(=O)c2cc(S(=O)(=O)N(C)C)ccc2C2CCCC2)s1,inactive
8,COc1ccc2nc(NC(=O)c3cc(S(=O)(=O)N(C)C)ccc3N3CCCC3)sc2c1,inactive
9,CN(C)S(=O)(=O)c1ccc(N2CCCC2)c(C(=O)Nc2nc3ccccc3s2)c1,inactive
10,COc1ccc2sc(NC(=O)c3cc(S(=O)(=O)N(C)C)ccc3N3CCCC3)nc2c1,inactive
11,Cc1cnc(NC(=O)c2cc(S(=O)(=O)N(C)C)ccc2N2CCC2)s1,inactive
12,Cc1cnc(NC(=O)c2cc(S(=O)(=O)N(C)C)ccc2N2CCCC2)s1,inactive
13,Cc1cnc(NC(=O)c2cc(S(=O)(=O)N3CCCC3)ccc2N2CCCC2)s1,inactive
14,CCN(CC)c1ccc(S(=O)(=O)N(C)C)cc1C(=O)Nc1ncc(C)s1,inactive
15,COc1cccc2sc(NC(=O)c3cc(S(=O)(=O)N(C)C)ccc3N3CCCC3)nc12,inactive
16,Cc1csc(NC(=O)c2cc(S(=O)(=O)N(C)C)ccc2N2CCCC2)n1,inactive
17,CN(C)CCCN(Cc1cc2ccccc2[nH]c1=O)C(=O)Nc1ccccc1,inactive
18,Cc1ccc(NC(=O)c2cc(S(=O)(=O)N(C)C)ccc2N2CCCC2)cc1,inactive
19,Cc1cnc(NC(=O)c2cc(S(=O)(=O)N3CCCCC3)ccc2N2CCCC2)s1,inactive
